“And” between values parts separate entries of the source, which are not always exact repeats. Identical values can stand only once. Where a structure was tested more than once in an assay, its records may differ in their call. The source made the active and inactive calls.

Test [1] is described as follows: binders of probe aFSTL3 on microarray, primary screen, stem cell growth factor project, biochemical, small-molecule microarray, fluorescence 635/667 (AID 1064).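 Note: measures binding of the biotinylated anti-FSTL3 antibody to printed compounds.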 The note with it: higher = more signal.
Test [2] can be described thus: binders from COS7 lysate, DM2A8 probe, primary screen, torsin A project, cell lysate, small-molecule microarray, fluorescence 635/667 (AID 1065). Conditions: higher = more signal, COS7 lysate expressing mutant human TOR1A.
Test [3] is described as follows: binders of probe aFGF2 on microarray, primary screen, stem cell growth factor project, biochemical, small-molecule microarray, fluorescence 635/667 (AID 1067).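 Note: measures binding of biotinylated aFGF2 protein to printed compounds on slides; z-score merges feature fluorescence and signal-to-noise across triplicate slides.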 Conditions: higher = more signal.
Test [4] in a line: binders of probe aFGF10 on microarray, primary screen, stem cell growth factor project, biochemical, small-molecule microarray, fluorescence 635/667 (AID 1071).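 Note: score merges 667 nm spot intensity and signal to noise from triplicate slides.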 Conditions: higher = more signal.
Test [5] concerns the target Neurogenic locus notch homolog protein 2 (Homo sapiens) (UniProt Q04721). The test is described as follows: Notch2 binders on small-molecule microarrays, primary screen, biochemical, small-molecule microarray, 635 nm fluorescence, stem cell growth factors (AID 1073). Conditions: Notch2 binding, higher = more signal.
Test [6] deals with Pro-neuregulin-1, membrane-bound isoform (Homo sapiens) (UniProt Q02297). The test is described as follows: NRG1 binders on small-molecule microarrays, primary screen, psychiatric disease protein project, biochemical, small-molecule microarray, fluorescence 635/667 (AID 1075).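 Note: score combines 667 nm spot fluorescence with signal to noise.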 The note with it: NRG1 binding, 635 nm fluorescence, higher = more signal.
The test system of test [7] is Neuregulin-1 EGF-like domain. The test is described as follows: binders of neuregulin-1 EGF-like domain, primary screen, biochemical, small-molecule microarray, 635 nm fluorescence (AID 1081).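 Note: binding of the protein to compounds printed on small-molecule microarray slides.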 The note with it: small-molecule microarray binding, higher = more signal.
A short description of test [8]: FRG1 promoter luciferase signal modulators, primary screen, FRG1 inhibition for FSHD, cell-based, C2C12 myotubes, firefly/Renilla luciferase, luminescence (AID 1084). Conditions: higher = more signal, called active from +8 up or from −8 down.
Test [9] can be described thus: binders of probe aFST on microarray, primary screen, stem cell growth factor project, biochemical, small-molecule microarray, fluorescence 635/667 (AID 1086).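 Note: score merges 667 nm fluorescence with signal-to-noise of each printed compound spot.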 Conditions: higher = more signal.
Test [10] is described as follows: binders of probe aHhip on microarray, primary screen, stem cell growth factor project, biochemical, small-molecule microarray, fluorescence 635/667 (AID 1087).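 Note: score merges spot fluorescence at 667nm with spot signal to noise ratio.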 The note with it: higher = more signal.
The test system of test [11] is PRMT1 (protein arginine N-methyltransferase 1). The test is described as follows: PRMT1 binders on small-molecule microarrays, primary screen, biochemical, small-molecule microarray, 635 nm fluorescence (AID 1088).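 Note: binding of Prmt1 protein to compounds spotted on small-molecule microarray slides.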 Conditions: small-molecule microarray binding, higher = more signal.
Test [12] can be described thus: yeast growth modulation, basal conditions, primary screen, YJM789 clinical isolate, OD600, 24 h (AID 1089).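 Note: growth of clinical yeast isolate S. cerevisiae YJM 789 seeded 1000 cells per well; test concentration not given here.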 Conditions: S. cerevisiae YJM789 growth, higher = more signal, called active from +8 up or from −8 down.
Test [13] is described as follows: fission yeast growth modulation, primary screen, strain 972, OD600, 24 h, no modulator (AID 1090).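 Note: basal condition with compound alone and no growth modifier present; test concentration not given here.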 Conditions: S. pombe 972 growth, higher = more signal, called active from +8 up or from −8 down.
The nature of test [14]: S. cerevisiae growth modulation with rapamycin, primary screen, strain BY4716, OD600, 96 h (AID 1091). Note: test concentration not given here. The note with it: higher = more signal, called active from +8 up or from −8 down.
For test [15], the target named is Torsin-1A-interacting protein 2 (Homo sapiens) (UniProt Q8NFQ8). The test is described as follows: LULL1 binders on small-molecule microarray, primary screen, cell lysate, human LULL1 lysate, 635/667 nm fluorescence (AID 1092).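 Note: probe is lysate of COS7 cells overexpressing human LULL1; score merges per-feature 667 nm fluorescence with signal-to-noise.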 Conditions: hLULL1 lysate binding, 635 nm fluorescence, higher = more signal.
Test [16] in a line: E. coli growth modulation, two-sided OD650, primary screen, E. coli filamentation project, strain DRC41, 24 h (AID 1093).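 Note: MC1000 strain lacking acrAB efflux and sulA so SOS filamentation is blocked; test concentration not given here.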 The note with it: OD650, 24 h, higher = more signal, called active from +8 up or from −8 down.
The nature of test [17]: small-molecule microarray binders of probe aLefty2, primary screen, biochemical, biotinylated probe, 635/667 nm fluorescence (AID 1094).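 Note: score merges spot fluorescence near 667 nm with spot signal-to-noise ratio.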 Conditions: higher = more signal.
The subject of test [18] is Noggin (protein binding on small-molecule microarray). Put plainly: Noggin binders on small-molecule microarray, primary screen, biochemical, 635/667 nm fluorescence (AID 1095).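 Note: score merges 667 nm feature fluorescence with signal to noise over triplicate slides.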 The note with it: 635 nm fluorescence, higher = more signal.
In test [19] the target is Neurogenic locus notch homolog protein 3 (Homo sapiens) (UniProt Q9UM47). The test is described as follows: NOTCH3 binders on small-molecule microarray, primary screen, biochemical, 635/667 nm fluorescence (AID 1096). Conditions: NOTCH3 binding, 635 nm fluorescence, higher = more signal.
Test [20] can be described thus: small-molecule microarray binders of probe aEGFR, primary screen, biochemical, biotinylated probe, 635/667 nm fluorescence (AID 1097).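 Note: probe is a biotinylated anti-EGFR antibody binding compounds printed on slides; score combines fluorescence near 667 nm and signal to noise of each spot.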 Conditions: higher = more signal.

Sequence of Torsin-1A-interacting protein 2 (Homo sapiens) (Q8NFQ8 whole entry, looked up): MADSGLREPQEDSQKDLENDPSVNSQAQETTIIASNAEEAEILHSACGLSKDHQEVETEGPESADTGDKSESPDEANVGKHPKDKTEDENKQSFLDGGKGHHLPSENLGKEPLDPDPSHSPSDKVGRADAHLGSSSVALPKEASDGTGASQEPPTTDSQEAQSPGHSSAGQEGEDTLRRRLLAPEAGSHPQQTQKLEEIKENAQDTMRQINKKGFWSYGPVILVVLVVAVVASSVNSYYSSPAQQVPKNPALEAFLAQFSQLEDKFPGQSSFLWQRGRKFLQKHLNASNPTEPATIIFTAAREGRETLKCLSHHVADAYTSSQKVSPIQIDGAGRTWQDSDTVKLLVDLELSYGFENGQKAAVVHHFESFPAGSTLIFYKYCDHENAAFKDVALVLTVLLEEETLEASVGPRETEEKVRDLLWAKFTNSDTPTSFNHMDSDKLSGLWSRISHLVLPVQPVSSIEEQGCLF
Sequence of Neurogenic locus notch homolog protein 3 (Homo sapiens) (Q9UM47 whole entry, looked up): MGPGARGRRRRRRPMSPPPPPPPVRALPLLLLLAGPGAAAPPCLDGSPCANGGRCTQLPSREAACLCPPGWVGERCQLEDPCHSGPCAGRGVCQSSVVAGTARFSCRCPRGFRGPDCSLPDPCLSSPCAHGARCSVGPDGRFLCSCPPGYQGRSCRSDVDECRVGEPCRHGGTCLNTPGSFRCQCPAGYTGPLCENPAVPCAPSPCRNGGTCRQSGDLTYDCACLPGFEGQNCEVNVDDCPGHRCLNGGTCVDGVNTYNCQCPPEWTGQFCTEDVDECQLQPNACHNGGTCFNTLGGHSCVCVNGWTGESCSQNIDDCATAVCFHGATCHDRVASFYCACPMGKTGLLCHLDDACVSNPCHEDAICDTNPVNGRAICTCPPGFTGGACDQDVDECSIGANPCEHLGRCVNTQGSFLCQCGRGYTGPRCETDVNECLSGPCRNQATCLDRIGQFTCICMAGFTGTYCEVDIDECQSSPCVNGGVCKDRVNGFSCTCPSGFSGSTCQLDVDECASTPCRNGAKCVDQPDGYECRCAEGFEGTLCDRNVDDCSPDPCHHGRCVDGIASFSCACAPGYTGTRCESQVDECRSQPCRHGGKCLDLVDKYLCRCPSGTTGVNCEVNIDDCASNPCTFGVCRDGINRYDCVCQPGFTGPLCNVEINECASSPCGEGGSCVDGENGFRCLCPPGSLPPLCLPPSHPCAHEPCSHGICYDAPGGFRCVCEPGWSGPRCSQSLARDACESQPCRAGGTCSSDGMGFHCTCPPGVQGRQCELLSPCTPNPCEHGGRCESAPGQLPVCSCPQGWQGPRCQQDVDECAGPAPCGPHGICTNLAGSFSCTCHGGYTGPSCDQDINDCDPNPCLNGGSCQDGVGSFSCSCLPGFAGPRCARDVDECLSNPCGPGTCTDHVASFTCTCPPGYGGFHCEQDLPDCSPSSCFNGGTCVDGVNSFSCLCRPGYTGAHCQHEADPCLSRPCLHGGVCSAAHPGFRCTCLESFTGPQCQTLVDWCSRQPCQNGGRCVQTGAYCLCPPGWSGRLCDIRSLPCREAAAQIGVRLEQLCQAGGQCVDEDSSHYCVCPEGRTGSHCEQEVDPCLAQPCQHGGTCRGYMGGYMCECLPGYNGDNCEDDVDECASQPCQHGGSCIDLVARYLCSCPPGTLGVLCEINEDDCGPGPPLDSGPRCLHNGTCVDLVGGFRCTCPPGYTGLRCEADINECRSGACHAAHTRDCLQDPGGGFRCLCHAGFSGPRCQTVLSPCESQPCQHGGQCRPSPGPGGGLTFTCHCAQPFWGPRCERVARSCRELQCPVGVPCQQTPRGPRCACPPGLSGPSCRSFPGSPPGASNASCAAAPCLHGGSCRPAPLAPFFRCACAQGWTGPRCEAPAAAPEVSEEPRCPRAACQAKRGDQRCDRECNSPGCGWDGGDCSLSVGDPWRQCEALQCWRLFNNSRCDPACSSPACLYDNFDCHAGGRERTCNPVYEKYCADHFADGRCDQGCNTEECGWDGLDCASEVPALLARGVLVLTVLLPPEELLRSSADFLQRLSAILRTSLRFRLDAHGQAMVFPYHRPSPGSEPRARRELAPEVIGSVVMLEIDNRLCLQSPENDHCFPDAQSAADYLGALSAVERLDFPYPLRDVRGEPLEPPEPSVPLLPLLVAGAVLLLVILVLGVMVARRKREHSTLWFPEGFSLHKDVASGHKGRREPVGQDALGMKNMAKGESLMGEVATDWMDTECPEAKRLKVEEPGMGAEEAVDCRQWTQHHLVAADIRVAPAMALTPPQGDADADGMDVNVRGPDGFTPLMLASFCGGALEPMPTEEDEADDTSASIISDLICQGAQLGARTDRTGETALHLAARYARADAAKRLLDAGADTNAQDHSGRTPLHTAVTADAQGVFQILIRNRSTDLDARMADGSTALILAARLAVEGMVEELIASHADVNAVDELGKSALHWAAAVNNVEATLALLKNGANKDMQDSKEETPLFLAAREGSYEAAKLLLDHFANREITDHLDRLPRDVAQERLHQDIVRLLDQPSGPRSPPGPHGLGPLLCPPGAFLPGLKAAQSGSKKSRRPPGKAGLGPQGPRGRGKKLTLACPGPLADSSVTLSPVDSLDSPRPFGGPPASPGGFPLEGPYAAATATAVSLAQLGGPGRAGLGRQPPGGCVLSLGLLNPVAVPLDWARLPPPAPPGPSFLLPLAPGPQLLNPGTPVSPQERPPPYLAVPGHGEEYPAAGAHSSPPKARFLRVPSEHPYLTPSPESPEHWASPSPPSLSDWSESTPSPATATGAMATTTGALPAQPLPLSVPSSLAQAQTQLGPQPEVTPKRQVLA
Sequence of Pro-neuregulin-1, membrane-bound isoform (Homo sapiens) (Q02297 whole entry, looked up, the tested form may be a part, canonical isoform): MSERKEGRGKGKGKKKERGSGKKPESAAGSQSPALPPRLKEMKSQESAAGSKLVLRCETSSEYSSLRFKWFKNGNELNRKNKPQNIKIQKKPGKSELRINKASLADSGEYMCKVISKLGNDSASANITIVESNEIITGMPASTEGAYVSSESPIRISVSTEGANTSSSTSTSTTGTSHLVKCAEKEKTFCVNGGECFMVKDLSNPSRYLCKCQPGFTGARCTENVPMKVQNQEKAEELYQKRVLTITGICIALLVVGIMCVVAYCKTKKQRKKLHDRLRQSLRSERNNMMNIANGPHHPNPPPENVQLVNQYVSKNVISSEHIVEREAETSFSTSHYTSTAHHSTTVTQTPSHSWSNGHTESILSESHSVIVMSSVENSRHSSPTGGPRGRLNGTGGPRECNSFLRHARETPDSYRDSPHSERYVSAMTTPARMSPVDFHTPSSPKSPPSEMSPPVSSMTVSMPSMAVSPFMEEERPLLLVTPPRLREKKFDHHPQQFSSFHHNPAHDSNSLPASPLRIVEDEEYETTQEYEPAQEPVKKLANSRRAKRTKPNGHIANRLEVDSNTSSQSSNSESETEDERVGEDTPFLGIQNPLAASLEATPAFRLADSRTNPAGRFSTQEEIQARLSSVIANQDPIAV

Take `CCOC(=O)[C@H](CC(C)C)NC(=O)CCC1CC(OC(=O)NCc2cccc3ccccc23)CC2(CCCC(COC(=O)NCc3ccccc3)O2)O1` (stereo not given in full): the composite z-score is -0.289 in [1]; -0.0297 in test [2]; -0.116 in [3]; 0.129 in [4]; -0.362 in [5]; -0.421 in [6]. For the same compound, the composite z-score in test [7] was -0.0852; in test [9], -0.0955; in [10], -0.143; in test [11], -0.0282; in [15], -0.393; in test [17], -0.221. The composite z-score in test [18] was 0.306; in test [19], 0.156; in test [20] it was -0.182. The z-score in [8] is 2.99 (inactive); in [12], -1.11 (inactive); in [13], -0.0838 (inactive); in test [14] it was -0.395 (inactive); in test [16], -0.548 (inactive).

Turning to `COC(=O)C1=C(C)N(Cc2ccccc2)[C@]23O[C@](C(=O)OC)(C(=O)N2[C@@H]1c1ccccc1)[C@H]1CCCC(=O)[C@H]13`, the composite z-score was 0.0353 and -0.148 in [1]; 0.383 and 1.06 in test [2]; -0.0333 and -0.0507 in [3]; 0.513 and 0.359 in test [4]; 1.15 and 0.327 in test [5]; 1.21 and -0.23 in test [6]. The composite z-score in test [7] was 0.636 and -0.133; in test [9] it was 0.395 and 0.0869; in test [10] it was 0.186 and -0.236; in [11], -0.0081 and 0.249; in [15], 0.164 and -0.142; in test [17], -0.102 and -0.132. Further, the composite z-score in test [18] is 0.0709 and 0.413; in [19], 0.31 and 0.604; in [20], 0.173 and -0.0497. In addition, the z-score in [8] was -1.02 (inactive) and 0.357 (inactive); in test [12] it was 0.563 (inactive) and 0.21 (inactive); in test [13], -1.79 (inactive) and -1.07 (inactive); in test [14] it was -1.95 (inactive) and -0.557 (inactive); in test [16], 0.302 (inactive) and -0.824 (inactive).

Turning to `COC(=O)[C@@]1(Cc2ccc(F)cc2)[C@H]2c3cc(C(=O)N4CCCC4)n(Cc4c(CO)[nH]cc(C)c4=O)c3C[C@H]2CN1C(=O)c1ccccc1`, the composite z-score is 1.8 and 0.692 in test [1]; -0.101 and -1.02 in test [2]; 0.775 and -0.0485 in [3]; 1.22 and 0.774 in test [4]; 1.43 and 1.42 in test [5]; 1.92 and 1.21 in test [6]. Further, the composite z-score is 1.31 and 1.1 in test [7]; 1.54 and 0.659 in test [9]; 1.42 and 0.314 in [10]; 0.519 and 0.355 in test [11]; 3.29 and 3.28 in [15]; 1.33 and 0.155 in test [17]. Besides, the composite z-score was 0.0162 and -0.629 in test [18]; 0.335 and 0.422 in test [19]; 0.985 and 0.0594 in test [20]. The z-score in test [8] was 1.78 (inactive) and -0.112 (inactive); in test [12], 0.786 (inactive) and 1.14 (inactive); in test [13], 1.36 (inactive) and 1.39 (inactive); in test [14], 0.925 (inactive) and 1.59 (inactive); in test [16], -0.633 (inactive) and -0.87 (inactive).

Consider `C=C[C@H](C)[C@H](O)c1ccc(O)c2ccccc12`, for which the composite z-score in test [1] is 0.101 and 0.398; in [2], 0.848 and -0.282; in test [3] it was -0.144 and -0.0541; in test [4] it was -0.737 and -0.0937; in [5], -1.43 and -0.16; in test [6], -0.532 and -0.889. The composite z-score was 0.316 and -0.53 in test [7]; -1.03 and -0.735 in test [9]; -0.12 and -0.0994 in [10]; -0.0037 and -0.738 in test [11]; 0.48 and 0.622 in test [15]; -0.274 and -0.168 in test [17]. Moreover, the composite z-score is -0.431 and -0.211 in test [18]; -0.283 and -0.073 in test [19]; -0.275 and -0.203 in test [20]. Moreover, the z-score was -0.891 (inactive) and -0.971 (inactive) in test [8]; -3.96 (inactive) and -3.22 (inactive) in test [12]; -10.7 (active) and -6.18 (inactive) in test [13]; 4.04 (inactive) and 4.01 (inactive) in test [14]; 1.84 (inactive) and 1.81 (inactive) in test [16].
